Test results taken from PubChem BioAssay (NCI).
Compounds without any hit were thinned out: in the full panel of roughly 83,000, 20% have a hit.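 In brief: 96-well plates, 48 h treatment, single concentration, percent growth endpoint.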 Calls of active or inactive are those of the source. How the source made its calls: active means growth percent below 10; inactive means the rest.

Tests used:
Test in all cases: NCI-60 one-dose screen, 48 h (100 = growth as untreated, 0 = no growth, -100 = all killed)
Details in all cases: 10 µM unless noted
SR leukemia = tested on: SR leukemia
RPMI-8226 leukemia = tested on: RPMI-8226 leukemia
OVCAR-8 ovarian = tested on: OVCAR-8 ovarian
OVCAR-5 ovarian = tested on: OVCAR-5 ovarian
SK-OV-3 ovarian = tested on: SK-OV-3 ovarian
IGROV1 ovarian = tested on: IGROV1 ovarian
OVCAR-3 ovarian = tested on: OVCAR-3 ovarian
HS 578T breast = tested on: HS 578T breast
NCI/ADR-RES ovarian = tested on: NCI/ADR-RES ovarian
T-47D breast = tested on: T-47D breast
BT-549 breast = tested on: BT-549 breast
MDA-MB-435 melanoma = tested on: MDA-MB-435 melanoma
SW-620 colon = tested on: SW-620 colon
MCF7 breast = tested on: MCF7 breast
HCT-116 colon = tested on: HCT-116 colon
HCC-2998 colon = tested on: HCC-2998 colon
KM12 colon = tested on: KM12 colon
OVCAR-4 ovarian = tested on: OVCAR-4 ovarian

Measured: growth

O=C1c2cccc3c(-c4ccc5c(c4)ncn5C4CCCCC4)ccc(c23)C(=O)N1c1nc2ccccc2s1
inactive: SR leukemia 81% | RPMI-8226 leukemia 75.6% | OVCAR-8 ovarian 98% | OVCAR-5 ovarian 102% | SK-OV-3 ovarian 95% | IGROV1 ovarian 92.3% | OVCAR-3 ovarian 89.8% | HS 578T breast 92.9% | NCI/ADR-RES ovarian 91.3% | T-47D breast 72.6% | BT-549 breast 95.8% | MDA-MB-435 melanoma 100% | SW-620 colon 108% | MCF7 breast 69% | HCT-116 colon 84.4% | HCC-2998 colon 93% | KM12 colon 83.8%

COc1ccc(-c2nc([C@@H](C)Sc3nc(N)cc(N)n3)c(C)s2)cc1OCCN1CCOCC1
inactive: SR leukemia 97.5% | RPMI-8226 leukemia 70.3% | OVCAR-8 ovarian 95.8% | OVCAR-5 ovarian 121% | SK-OV-3 ovarian 131% | IGROV1 ovarian 123% | OVCAR-3 ovarian 102% | HS 578T breast 94.2% | NCI/ADR-RES ovarian 101% | T-47D breast 99.5% | BT-549 breast 96.1% | MDA-MB-435 melanoma 110% | SW-620 colon 107% | MCF7 breast 101% | HCT-116 colon 103% | HCC-2998 colon 83.9% | KM12 colon 104%

COc1cc2c(c(OC)c1OC)-c1ccc(NNC(=S)N(Cc3cccc(C[N+](Cc4cccc(CNC56CC7CC(CC(C7)C5)C6)c4)(Cc4cccc(CNC56CC7CC(CC(C7)C5)C6)c4)Cc4cccc(CN(C(=S)NNc5ccc6c(cc5=O)[C@@H](NC(C)=O)CCc5cc(OC)c(OC)c(OC)c5-6)C56CC7CC(CC(C7)C5)C6)c4)c3)C34CC5CC(CC(C5)C3)C4)c(=O)cc1[C@@H](NC(C)=O)CC2 (some centres not stated)
active: SR leukemia -49.9% | RPMI-8226 leukemia -46.6% | HS 578T breast 7.62% | BT-549 breast -4.6% | MDA-MB-435 melanoma -9.46% | SW-620 colon 3.6% | MCF7 breast -24.6% | HCT-116 colon -54.6% | HCC-2998 colon -58.4% | KM12 colon 4.25%
inactive: OVCAR-8 ovarian 16.1% | OVCAR-5 ovarian 37% | SK-OV-3 ovarian 37% | IGROV1 ovarian 10.6% | OVCAR-3 ovarian 20.7% | NCI/ADR-RES ovarian 76.3% | T-47D breast 51.8%

COc1ccc(C(=O)c2cc(C)c(OC)c(C)c2)c(OC)c1NC(C)=O
inactive: SR leukemia 29.3% | RPMI-8226 leukemia 21.2% | OVCAR-8 ovarian 16.9% | OVCAR-5 ovarian 37.8% | SK-OV-3 ovarian 11% | IGROV1 ovarian 31.5% | HS 578T breast 14.4% | T-47D breast 60.6% | BT-549 breast 16.3% | SW-620 colon 21.2% | MCF7 breast 20.8% | HCC-2998 colon 13.8%
active: OVCAR-3 ovarian 5.93% | NCI/ADR-RES ovarian 0.837% | MDA-MB-435 melanoma -65.2% | HCT-116 colon 8.06% | KM12 colon 8.12%

COc1ccc(C(=O)c2nc3ccccc3n2CC(=O)c2ccc(Cl)cc2)cc1
active: RPMI-8226 leukemia -17.4% | OVCAR-3 ovarian -6.3% | MDA-MB-435 melanoma -55.4%
inactive: SR leukemia 16.7% | OVCAR-8 ovarian 37.2% | OVCAR-5 ovarian 47% | OVCAR-4 ovarian 43.3% | SK-OV-3 ovarian 107% | IGROV1 ovarian 23.7% | T-47D breast 35.2% | BT-549 breast 47.9% | SW-620 colon 15.8% | MCF7 breast 11.9% | KM12 colon 28.4%

CCNC(=O)Oc1ccc(/C(=C(\C)c2ccccc2)c2ccc(OCCCN(C)C)cc2)cc1
inactive: SR leukemia 10.2% | RPMI-8226 leukemia 66.6% | OVCAR-8 ovarian 86.5% | OVCAR-5 ovarian 81.4% | OVCAR-4 ovarian 84.4% | SK-OV-3 ovarian 80.7% | IGROV1 ovarian 87.5% | OVCAR-3 ovarian 85.3% | NCI/ADR-RES ovarian 81.6% | T-47D breast 45.6% | BT-549 breast 70.7% | MDA-MB-435 melanoma 69.6% | SW-620 colon 94.5% | MCF7 breast 27% | HCT-116 colon 48.8% | HCC-2998 colon 67.9% | KM12 colon 65.8%

COc1cc(NC(C)CCCNC(=O)CCC(=O)NCCCNCCCCCCCCCCNCCCNC(=O)CCC(=O)NCCCC(C)Nc2cc(OC)cc3cccnc23)c2ncccc2c1 (configuration not stated)
active: OVCAR-4 ovarian 4.17% [8 µM]
inactive: SR leukemia 92% [8 µM] | RPMI-8226 leukemia 52.9% [8 µM] | OVCAR-8 ovarian 77.7% [8 µM] | OVCAR-5 ovarian 79.3% [8 µM] | SK-OV-3 ovarian 116% [8 µM] | IGROV1 ovarian 57.9% [8 µM] | OVCAR-3 ovarian 41.4% [8 µM] | NCI/ADR-RES ovarian 101% [8 µM] | T-47D breast 28.5% [8 µM] | BT-549 breast 95.5% [8 µM] | MDA-MB-435 melanoma 75.8% [8 µM] | SW-620 colon 73.4% [8 µM] | MCF7 breast 24.3% [8 µM] | HCT-116 colon 69.4% [8 µM] | HCC-2998 colon 79.8% [8 µM] | KM12 colon 89.2% [8 µM]

COc1ccc(/C=C/c2nc(Nc3ccc(Cl)cc3)c3ccccc3n2)cc1
active: SR leukemia -3.22%
inactive: RPMI-8226 leukemia 52.9% | OVCAR-8 ovarian 61.4% | OVCAR-5 ovarian 73.2% | OVCAR-4 ovarian 60.2% | SK-OV-3 ovarian 83.6% | IGROV1 ovarian 75.9% | OVCAR-3 ovarian 67.2% | NCI/ADR-RES ovarian 65.7% | T-47D breast 49.9% | BT-549 breast 93.4% | MDA-MB-435 melanoma 55.3% | SW-620 colon 48.7% | MCF7 breast 44% | HCT-116 colon 36.1% | HCC-2998 colon 63.9% | KM12 colon 48%

N#CC1=C(N)Oc2c(cnn2-c2ccc([N+](=O)[O-])cc2[N+](=O)[O-])C1c1ccccc1 (configuration not stated)
inactive: SR leukemia 98.2% | RPMI-8226 leukemia 92.5% | OVCAR-8 ovarian 101% | OVCAR-5 ovarian 99.1% | SK-OV-3 ovarian 112% | IGROV1 ovarian 100% | OVCAR-3 ovarian 112% | HS 578T breast 89% | NCI/ADR-RES ovarian 101% | T-47D breast 98% | BT-549 breast 107% | MDA-MB-435 melanoma 101% | SW-620 colon 96.2% | MCF7 breast 97% | HCT-116 colon 100% | HCC-2998 colon 101% | KM12 colon 101%

Cc1nnc2c(Cc3ccccc3)nc3ccccc3n12
inactive: SR leukemia 94.6% | RPMI-8226 leukemia 93.2% | OVCAR-8 ovarian 104% | OVCAR-5 ovarian 90.7% | SK-OV-3 ovarian 99.1% | IGROV1 ovarian 121% | OVCAR-3 ovarian 94% | HS 578T breast 104% | NCI/ADR-RES ovarian 87.4% | T-47D breast 92.4% | BT-549 breast 91.8% | MDA-MB-435 melanoma 93.2% | SW-620 colon 97.3% | MCF7 breast 97.9% | HCT-116 colon 93.1% | HCC-2998 colon 97.8% | KM12 colon 97.5%

O=C(Cn1c(C(=O)c2ccccc2)nc2ccccc21)c1ccc(F)cc1
inactive: SR leukemia 25.4% | RPMI-8226 leukemia 28.7% | OVCAR-8 ovarian 79.7% | OVCAR-5 ovarian 84.2% | OVCAR-4 ovarian 58.4% | SK-OV-3 ovarian 110% | IGROV1 ovarian 41.1% | OVCAR-3 ovarian 67.2% | NCI/ADR-RES ovarian 16.1% | T-47D breast 58.7% | BT-549 breast 60.2% | SW-620 colon 22.9% | MCF7 breast 36.4% | HCC-2998 colon 50.1% | KM12 colon 43.9%
active: MDA-MB-435 melanoma -32%

C=C(C)[C@@H]1CC[C@]2(CN)CC[C@]3(C)[C@H](CC[C@@H]4[C@@]5(C)CCCNC(C)(C)[C@@H]5CC[C@]43C)[C@@H]12
active: SR leukemia -38.7% | RPMI-8226 leukemia -43.8% | OVCAR-8 ovarian -59.6% | OVCAR-5 ovarian -23% | OVCAR-4 ovarian -70.9% | IGROV1 ovarian -81.9% | OVCAR-3 ovarian -85.8% | T-47D breast -10.1% | MDA-MB-435 melanoma -96.2% | SW-620 colon -84.5% | MCF7 breast -66.1% | HCT-116 colon -95.5% | HCC-2998 colon -80.6% | KM12 colon -85.4%
inactive: SK-OV-3 ovarian 86.1% | BT-549 breast 84.6%

COc1cc2oc(-c3cccc(C(=O)Nc4ccc5c(c4)OCO5)c3)cc(=O)c2c(O)c1OC
inactive: SR leukemia 75.9% | RPMI-8226 leukemia 79.8% | OVCAR-8 ovarian 30.6% | OVCAR-5 ovarian 88.9% | SK-OV-3 ovarian 91.4% | IGROV1 ovarian 81.6% | OVCAR-3 ovarian 89.5% | HS 578T breast 72.7% | NCI/ADR-RES ovarian 70.6% | T-47D breast 69.5% | BT-549 breast 84% | MDA-MB-435 melanoma 79.1% | SW-620 colon 84.5% | MCF7 breast 91.6% | HCT-116 colon 57% | HCC-2998 colon 105% | KM12 colon 70.6%

CN(C)CC(O)c1ccc(/C=C/c2ccc(Cl)cc2)cc1 (configuration not stated)
active: SR leukemia -38.8% | RPMI-8226 leukemia -8.89% | OVCAR-8 ovarian -34.2% | OVCAR-5 ovarian 2.11% | IGROV1 ovarian -57.8% | OVCAR-3 ovarian -64.8% | HS 578T breast -26.3% | NCI/ADR-RES ovarian 5.74% | MDA-MB-435 melanoma -48.2% | SW-620 colon -68.7% | MCF7 breast -81.6% | HCT-116 colon -58.3% | HCC-2998 colon -69% | KM12 colon -91.5%
inactive: SK-OV-3 ovarian 52.8% | T-47D breast 30.9% | BT-549 breast 78.8%

Cc1nn(-c2ccccc2)c(Cl)c1/C=C/C(=O)c1ccc(F)cc1
active: SR leukemia 4.28% | RPMI-8226 leukemia -15.6%
inactive: OVCAR-8 ovarian 86.4% | OVCAR-5 ovarian 97.4% | SK-OV-3 ovarian 110% | IGROV1 ovarian 104% | OVCAR-3 ovarian 102% | HS 578T breast 114% | NCI/ADR-RES ovarian 93.2% | T-47D breast 82.5% | BT-549 breast 92.9% | MDA-MB-435 melanoma 87% | SW-620 colon 64.7% | MCF7 breast 41.5% | HCT-116 colon 51.1% | HCC-2998 colon 107% | KM12 colon 84.9%

CCCCCCOc1ccc(/C=N/Nc2cc(C)nc3ccc(Cl)cc23)cc1
inactive: OVCAR-5 ovarian 26.5% | SK-OV-3 ovarian 90.2% | T-47D breast 34.5% | BT-549 breast 109%
active: SR leukemia -7.39% | RPMI-8226 leukemia -35.3% | OVCAR-8 ovarian -36.4% | OVCAR-4 ovarian -58.1% | IGROV1 ovarian -79% | OVCAR-3 ovarian -97% | NCI/ADR-RES ovarian -27.8% | MDA-MB-435 melanoma -75.9% | SW-620 colon -83.3% | MCF7 breast -66.6% | HCT-116 colon -58.9% | HCC-2998 colon -81.9% | KM12 colon -68.2%
